In PubChem BioAssay (NCATS) one finds activity, negative = cell killing, outcome and Potency data, which are given here for 22 compounds.

Results filed as inconclusive are left out. Values without a mark were called inactive. The source made the active and inactive calls. Calls follow the shape of the dose curve; as a rule, active = well fitted inhibition curve with a large enough effect; inconclusive = small, poorly fitted or top-dose-only effect; inactive = flat fitted curve, though single readings scatter.

Experiment [1] in a line: Drug repurposing screens with cells derived from glioblastoma tumor samples (AID 1345199). Also: nearly all actives have a fitted effect of over 40% in size. As to conditions: GBM patient neurospheres viability, ATP luminescence, 48 h. In short, it runs like this:
(§1)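 Primary testing used CD133+ neurospheres from four GBM patients, seven concentrations, 48 h exposure and ATP-based viability; confirmation added three slower-growing patient lines.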

Another experiment has as its system astro (control astrocytes). The description is as above. The conditions noted are these: viability, ATP luminescence, 48 h; series mostly up to 45.9 µM. In short, it runs like this:
as §1

Setting [2] is: at 45.9 µM (top of the series), tumour line B.
Where [3] appears, read: at 45.9 µM (top of the series), tumour line D.
Where [4] appears, read: at 46 µM (top of the series), tumour line A.
Setting [5] is: at 46.1 µM (top of the series), tumour line C.
The mark [6] stands for this setting: at 20 µM (top of the series), tumour line C.
Where [7] appears, read: at 21.2 µM (top of the series), tumour line B.
The mark [8] stands for this setting: at 21.2 µM (top of the series), tumour line D.
Setting [9] is: at 21.3 µM (top of the series), tumour line A.
% is scaled to controls: 0 for no effect and ±100 for the full control effect; potency is read from the fitted curve at half-maximal effect.

As for `Cc1ncc(CO)c(CN)c1O`, the activity, negative = cell killing was 0.478% in experiment [1] (setting [2]), 6.58% in experiment [1] (setting [3]), -23.9% in experiment [1] (setting [4]) and -87% in experiment [1] (setting [5]). The call in the experiment with astro was inactive.

On to `Cc1c(I)c(=O)n(-c2ccccc2)n1C`, for which the activity, negative = cell killing in experiment [1] (setting [2]) was -4.2%; in experiment [1] (setting [3]), -14%; in experiment [1] (setting [4]), -24.2%; in experiment [1] (setting [5]), 3.68%. Besides, the compound was called inactive in the experiment on astro.

Turning to `O=C(O)c1ccccc1C(=O)Nc1ccc(S(=O)(=O)Nc2nccs2)cc1`, the activity, negative = cell killing in experiment [1] (setting [2]) was -6.87%; in experiment [1] (setting [3]) it was -3.34%; in experiment [1] (setting [4]) it was -31.1%; in experiment [1] (setting [5]) it was 1.95%.

In the case of `N[C@@H](Cc1ccc(O)cc1)C(=O)O`, the activity, negative = cell killing in experiment [1] (setting [2]) was -2.51%; in experiment [1] (setting [3]), -14.6%; in experiment [1] (setting [4]), -11%; in experiment [1] (setting [5]), 37.9%. The call in the experiment on astro was inactive.

On to `CN/C(=C\[N+](=O)[O-])NCCSCc1csc(CN(C)C)n1`, for which the activity, negative = cell killing in experiment [1] (setting [6]) was -1.68%; in experiment [1] (setting [7]) it was 0.685%; in experiment [1] (setting [8]), -13.3%; in experiment [1] (setting [9]), -19.6%. Moreover, the outcome in the experiment on astro was inactive.

Take `CCCNC(C)C(=O)Nc1c(C)csc1C(=O)OC` (centres undefined): the activity, negative = cell killing was 8.39% in experiment [1] (setting [6]), -2.83% in experiment [1] (setting [7]), -13.6% in experiment [1] (setting [8]) and -41.7% in experiment [1] (setting [9]). The compound was classed as inactive in the experiment on astro.

Take `CC(=O)OCC(=O)[C@@]1(O)CC[C@H]2[C@@H]3CCC4=CC(=O)C=C[C@]4(C)[C@@]3(F)[C@@H](O)C[C@@]21C`: the activity, negative = cell killing is 11.3% in experiment [1] (setting [6]), 1.05% in experiment [1] (setting [7]), -1.44% in experiment [1] (setting [8]) and -7.16% in experiment [1] (setting [9]). Also, in the experiment with astro, the compound was called inactive.

For the compound `COc1ccc(-c2cc(=O)c3c(O)cc(O[C@@H]4O[C@H](CO[C@@H]5O[C@@H](C)[C@H](O)[C@@H](O)[C@H]5O)[C@@H](O)[C@H](O)[C@H]4O)cc3o2)cc1O`, the activity, negative = cell killing was -6.79% in experiment [1] (setting [2]), 0.355% in experiment [1] (setting [3]), -29.8% in experiment [1] (setting [4]) and 3.81% in experiment [1] (setting [5]). The call with astro was inactive.

On to `Cc1c(Cn2ccnc2)c2ccccc2n1CCC(=O)O`, for which the activity, negative = cell killing was 1.3% in experiment [1] (setting [2]), -4.06% in experiment [1] (setting [3]), -28% in experiment [1] (setting [4]) and -6.27% in experiment [1] (setting [5]). Moreover, the result in the experiment on astro was inactive.

`O=C(O)COC(=O)Cc1ccccc1Nc1c(Cl)cccc1Cl`: the activity, negative = cell killing in experiment [1] (setting [6]) was -2.19%; in experiment [1] (setting [7]), -12.4%; in experiment [1] (setting [8]), -4.64%; in experiment [1] (setting [9]), -12.9%. In addition, in the experiment with astro, the compound was classed as inactive.

On to `CCCNC(C)(C)COC(=O)c1ccccc1`, for which the activity, negative = cell killing is -3.47% in experiment [1] (setting [2]), 11.4% in experiment [1] (setting [3]), -6.31% in experiment [1] (setting [4]) and 1.22% in experiment [1] (setting [5]). Moreover, the call with astro was inactive.

On to `CCOC(N)=O`, for which the activity, negative = cell killing is -14.9% in experiment [1] (setting [2]), 19.2% in experiment [1] (setting [3]), -11.2% in experiment [1] (setting [4]) and -16.1% in experiment [1] (setting [5]). Besides, the compound was classed as inactive in the experiment with astro.

Regarding `O=C(Cn1ccnc1[N+](=O)[O-])NCc1ccccc1`, the activity, negative = cell killing in experiment [1] (setting [2]) was 4.79%; in experiment [1] (setting [3]), 3.98%; in experiment [1] (setting [4]) it was -20.7%; in experiment [1] (setting [5]), -17.9%. For the same compound, the call in the experiment on astro was inactive.

On to `NNC(=O)CP(=O)(c1ccccc1)c1ccccc1`, for which the activity, negative = cell killing in experiment [1] (setting [2]) was -1.23%; in experiment [1] (setting [3]), -15%; in experiment [1] (setting [4]), -19.4%; in experiment [1] (setting [5]), -12.7%. For the same compound, the compound was called inactive with astro.

Consider `COC(=O)c1cccnc1`, for which the activity, negative = cell killing in experiment [1] (setting [2]) is -7.13%; in experiment [1] (setting [3]), -4.81%; in experiment [1] (setting [4]), -28.2%; in experiment [1] (setting [5]) it was 40.1%. For the same compound, the call in the experiment with astro was inactive.

As for `O=C(O)c1cc(=O)c2ccccc2o1`, the activity, negative = cell killing is -4.66% in experiment [1] (setting [2]), -22.4% in experiment [1] (setting [3]), -22.8% in experiment [1] (setting [4]) and -14.3% in experiment [1] (setting [5]). Moreover, in the experiment with astro, the compound was classed as inactive.

Consider `CCCCCCCCCCC(CO)CCCCCCCC` (centres undefined), for which the activity, negative = cell killing in experiment [1] (setting [2]) is -11.9%; in experiment [1] (setting [3]) it was -0.979%; in experiment [1] (setting [5]), 14%. Also, in experiment [1] (tumour line A), the Potency is 25.1 µM (active). Further, the compound was called inactive with astro.

Take `CC1CCc2cc(F)cc3c(=O)c(C(=O)O)cn1c23` (centres undefined): the activity, negative = cell killing in experiment [1] (setting [2]) is -0.458%; in experiment [1] (setting [3]), -19%; in experiment [1] (setting [4]), -20.5%; in experiment [1] (setting [5]), -25.6%. Moreover, the compound was classed as inactive in the experiment on astro.

For the compound `CC(=O)OC[C@H]1O[C@@](COC(C)=O)(O[C@H]2O[C@H](COC(C)=O)[C@@H](OC(C)=O)[C@H](OC(C)=O)[C@H]2OC(C)=O)[C@@H](OC(C)=O)[C@@H]1OC(C)=O`, the activity, negative = cell killing is -8.85% in experiment [1] (setting [2]), -9.16% in experiment [1] (setting [3]), -28.7% in experiment [1] (setting [4]) and 2.01% in experiment [1] (setting [5]). For the same compound, the result in the experiment with astro was inactive.

As to `CCS(=O)(=O)CCn1c([N+](=O)[O-])cnc1C`, the activity, negative = cell killing is -12.4% in experiment [1] (setting [6]), -11.3% in experiment [1] (setting [7]), 3.43% in experiment [1] (setting [8]) and -20.5% in experiment [1] (setting [9]). Also, the outcome in the experiment on astro was inactive.

As for `O=C(/C=C/c1ccc(O)c(O)c1)O[C@@H]1C[C@@](OC(=O)/C=C/c2ccc(O)c(O)c2)(C(=O)O)C[C@@H](O)[C@@H]1O`, the activity, negative = cell killing in experiment [1] (setting [2]) is 1.43%; in experiment [1] (setting [3]), -4.97%; in experiment [1] (setting [5]), -11.7%. Moreover, in experiment [1] (tumour line A), the Potency was 28.2 µM (active). Besides, the call with astro was inactive.

As for `O=C(O)c1ccccc1OP(=O)(O)O`, the activity, negative = cell killing is -8.79% in experiment [1] (setting [2]), 13.5% in experiment [1] (setting [3]), -28.4% in experiment [1] (setting [4]) and -24.8% in experiment [1] (setting [5]). In the experiment on astro, the compound was classed as inactive.
